Measurements from ChEMBL document CHEMBL3988442, “University of Dundee, Small-Polar-MMV Screening Library” (2021).
Out of some 48,000 compounds screened, about 13,000 (27%) showed an effect of 50% or more. Some of the results follow.

test system: Wolbachia pipientis; test: Anti-Wolbachia Cell-Based Screen; format: functional; parameters: scale not given: in the data most compounds retested in dose-response had high values; details: 5 µM

Structure (SMILES)	Percent Effect
Cc1ccc(CN2CCCC3(COCCN(Cc4c[nH]nn4)C3)C2)s1.O=C(O)C(F)(F)F.O=C(O)C(F)(F)F (stereo not drawn)	-11.68%
CCS(=O)(=O)c1ccc2oc([C@H]3CCN(Cc4cccnc4)C3)nc2c1	-5.049%
Cc1n[nH]c(C)c1C1COCCN1C(=O)c1ccccc1 (stereo not drawn)	5.535%
CCC(C)Oc1ccc(CNCCNC(C)=O)cc1Cl (stereo not drawn)	110%
CC1CCCCN1C(=O)c1coc(COc2cccc3cnccc23)n1 (stereo not drawn)	-5.431%
Cc1c(Cn2cc(Cl)c(N)n2)cnn1C	-4.897%
Cn1c(NC(=O)CNC(=O)C2CC2)nc2cc(Cl)ccc21	-0.3531%
CC(C)c1nc(S(=O)(=O)N(C)c2cc(F)ccc2F)c[nH]1	7.665%
CNC(=O)c1ccnc(CC2COc3c(cccc3OC)C2)c1 (stereo not drawn)	100.6%
CN(Cc1ccc2c(c1)OCCO2)C(=O)NCCc1cnn(C)c1	10.28%
Cc1ccc(C(=O)N2CCN(C(=O)C(C)n3ccnc3)CC2)cc1F (stereo not drawn)	-10.24%
O=C(NCc1nncn1C1CC1)c1ccc(F)c(COCC2CC2)c1	-29.13%
Cc1ccc(N2CCN(C(=O)COc3nccc(C)n3)CC2)nn1	-17.48%
COc1ccc(CN2C[C@H]3CC[C@](O)(c4ccc(C)cn4)[C@H]3C2)c(F)c1.O=C(O)CC(O)(CC(=O)O)C(=O)O	-13.42%
COc1cccc(CNC[C@@]2(COc3cccnc3)C[C@@H](O)[C@@H](O)C2)c1.Cl.Cl	-11.87%
CC(C)n1cnc(-c2nc(C(=O)NC3CC3)c3ccccn23)c1	100.7%
CS(=O)(=O)N1CCCC1c1cccc(Cc2ccccc2F)n1 (stereo not drawn)	107.7%
CS(=O)(=O)N1CCOCC2(CCN(C(=O)c3cccnc3)CC2)C1.O=C(O)C(F)(F)F	-2.226%
COc1cc(F)ccc1C(C(=O)O)N(C)CCN1CCOCC1 (stereo not drawn)	-4.538%
O=C(NCCc1c[nH]cn1)C1CCCN(Cc2ccco2)C1 (stereo not drawn)	-20.31%
O=S(=O)(c1cccc(F)c1)N1C[C@@H]2COC[C@]2(COCC2CC2)C1	-1.949%
CSCCC(NC(N)=O)C(=O)NCc1cnn(-c2ccccc2)c1 (stereo not drawn)	-24.8%
CCOc1ncccc1C(=O)NCC(O)c1ccc(F)c(F)c1 (stereo not drawn)	-43.97%

Structure (SMILES)	Percent Effect
Cc1cccc(NC(=O)CNC(=O)Cn2ncc(Cl)c(Cl)c2=O)c1C	-3.817%
Cc1nsc(NCCNS(=O)(=O)c2ccccc2)n1	-9.26%
O[C@H]1[C@H](NCCSc2ccccn2)c2ccccc2C12CCNCC2	-1.82%
CC(C)C(=O)NS(=O)(=O)c1ccc2c(c1)N(C)CCC2	-5.146%
O=C(O)C(F)(F)F.c1ccc(CN2Cc3nccn3CC(Cn3cccn3)C2)nc1 (stereo not drawn)	97.11%
COCCN(C/C=C/c1ccccc1)Cc1nccs1	-13.78%
O=C(c1cscn1)N(CCCO)S(=O)(=O)c1cccs1	7.908%
CS(=O)(=O)NC(=O)c1cc(Cl)c2c(c1)OCCCO2	1.063%
NC(=O)c1c(NC(=O)CCCC(=O)O)sc2c1CCc1ccccc1-2	119.8%
COc1cc(C)ccc1OCc1nc(C(=O)N2CCC(C)CC2)co1	-9.42%
COCCOCC(=O)N1CCC(c2ccccc2F)C1 (stereo not drawn)	5.027%
Cc1ncsc1CN1C[C@H](C(=O)N2CCCO2)[C@@H]2CCO[C@@H]2C1.O=C(O)C(F)(F)F.O=C(O)C(F)(F)F	-11.3%
COc1cc(OC)cc(-c2cccc3c2OC(CN)C3)c1 (stereo not drawn)	2.272%
COc1ccc(C(=O)N2CCO[C@H]3[C@H](OCC4CC4)CC[C@@H]32)cc1F	-4.788%
CN1CCN(S(=O)(=O)c2cccc(C#N)c2)c2ccc(F)cc21	4.028%
COCc1ncc(CN2CC[C@@](C)(O)[C@@H](Cc3ccccc3)C2)cn1	-1.853%
CCN(C)c1ncnc2c1CCN(C(=O)N1CCOCC1)CC2	-3.195%
Cc1ccccc1N1CC2(CCN(Cc3nccn3C)C2)CC1=O.O=C(O)C(F)(F)F (stereo not drawn)	12.68%
Cc1ccc(F)c(S(=O)(=O)N2CCCC2c2ccncc2)c1 (stereo not drawn)	113.4%
Cc1nc(CNC(=O)[C@@H]2CCCN2C(=O)OC(C)(C)C)cs1	-12.19%
c1csc(CCN2CCCC2c2noc(C3CC3)n2)c1 (stereo not drawn)	-13.07%
Cc1cn(CC(=O)NC2CCC3(CC2)OCCO3)c2ccccc12	-12.26%
CS(=O)(=O)CC(=O)N(CCN1CCOCC1)Cc1ccco1	-25.1%

Structure (SMILES)	Percent Effect
Cc1ccc(C(NC(=O)[C@H]2CC[C@@H](O)CC2)c2cccnc2)cc1C (stereo partly drawn)	-7.536%
CCS(=O)(=O)NCCCNC1CSCCc2ccccc21 (stereo not drawn)	1.268%
COc1ccccc1N1CCN(Cc2nc(C)c(C)o2)CC1	-4.949%
COc1c(C2CCCN2C(=O)c2cc(C)on2)c(C)nn1C (stereo not drawn)	99.28%
CN(CC(=O)N1CC(C)(C)[C@@](C)(O)C1)Cc1ccncc1	-6.458%
c1coc(-c2noc(CN3CCCC(Cn4cncn4)C3)n2)c1 (stereo not drawn)	-0.1927%
CCn1cnnc1CCNC(=O)CCNC(=O)c1ccccc1F	3.625%
O=C(NC[C@H]1OC[C@@H]2CCN(C(=O)c3ccco3)C[C@@H]21)C1CC1	-4.179%
Cc1nc(CNC(=O)NCC(O)c2ccc(F)c(F)c2)cs1 (stereo not drawn)	9.084%
Cn1ccc(C(=O)N2CCCC(Cc3cccc4ncccc34)C2)n1 (stereo not drawn)	-23.19%
O=C(NCC1(Sc2ccccc2)CC1)c1ccc(=O)[nH]n1	98.28%
Cn1cnc2c1CCN(CCCOc1ccc(S(C)(=O)=O)cc1)C2	-0.429%
CCN1CC(C)(C)CN(C(=O)CCc2ccccc2)CC1=O	98.77%
CSCCC1c2nc[nH]c2CCN1Cc1cc(Cl)ccc1O (stereo not drawn)	-0.8881%
Cc1nccn1CCCC(=O)N1CCCC(c2noc(C(C)C)n2)C1 (stereo not drawn)	94.02%
Cc1noc(C)c1CN1CCCC1c1nc(-c2ccccc2)no1 (stereo not drawn)	-6.071%
CC(NCc1ccnc(OC2CCC2)c1)c1cnn(C)c1 (stereo not drawn)	127.4%
CC(C)C1SCC(=O)Nc2c1cnn2-c1ccc(F)cc1 (stereo not drawn)	81.09%
O=C(CCCc1nc2ccccc2[nH]1)N1CCCC(n2cccn2)C1 (stereo not drawn)	-6.233%
CNC(=O)NCC(=O)N(C)C(c1ccc(Cl)cc1)c1cccnc1 (stereo not drawn)	108.8%
O=C(NCc1cc[nH]n1)NCC(c1ccco1)N1CCCC1 (stereo not drawn)	-4.044%
COc1cc(C(=O)NS(=O)(=O)c2ccc(C#N)cc2)ccc1C	127.1%
